The campaign covered roughly 300,000 compounds. About 1,100 (0.37%) were called active.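 The calls were made as follows: active = inhibition past about -25% in most replicates, and total fluorescence under double the plate's negative control median (limit read from the data); inconclusive = replicates evenly split on the limit, or fluorescence at least double controls; inactive = too little inhibition in most replicates.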 This excerpt belongs to a sample that is enriched for actives.
molecular target: Zinc finger protein mex-5 (Caenorhabditis elegans) (UniProt Q9XUB2); assay: MEX-5 zinc finger RNA-binding disruptors – biochemical, C. elegans, fluorescence polarization, MLPCN library, primary screen (AID 1832); settings: MEX-5/FITC-TCR2 RNA binding, at 10 µM, stronger effect = lower value;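 also: 0% = DMSO and -100% = 5 µM competing unlabeled TCR2 RNA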
Sequence (Q9XUB2 whole entry, looked up): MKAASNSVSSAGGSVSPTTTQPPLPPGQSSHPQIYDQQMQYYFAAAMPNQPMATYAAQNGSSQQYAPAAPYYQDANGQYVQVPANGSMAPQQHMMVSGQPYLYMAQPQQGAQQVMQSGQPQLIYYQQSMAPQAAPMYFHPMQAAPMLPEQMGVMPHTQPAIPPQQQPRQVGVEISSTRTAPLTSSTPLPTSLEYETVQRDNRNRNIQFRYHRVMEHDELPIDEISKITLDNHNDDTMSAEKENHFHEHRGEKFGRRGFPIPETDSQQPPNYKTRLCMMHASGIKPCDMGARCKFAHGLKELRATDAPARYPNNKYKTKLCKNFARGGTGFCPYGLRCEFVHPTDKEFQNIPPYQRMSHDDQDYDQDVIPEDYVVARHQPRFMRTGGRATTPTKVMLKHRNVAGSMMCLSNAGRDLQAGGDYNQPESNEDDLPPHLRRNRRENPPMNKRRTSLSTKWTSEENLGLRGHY

Activity score (negative = inhibition of binding), active:
Cc1cccn2c(=O)c3cc(C(=O)NCCN4CCOCC4)c(=N)n(Cc4cccnc4)c3nc12 -41.6%
Cc1ccc(C)n1C(Cc1ccccc1)C(=O)O (configuration not stated) -27.1%
Cc1nn(C(C)C(=O)N2CCOCC2)c(=O)c2nn(-c3ccccc3)c(C)c12 (configuration not stated) -34.7%
Oc1c(Cl)cc(Cl)c(Cl)c1Cc1c(O)c(Cl)cc(Cl)c1Cl -82.9%
ON=C1/C(=N\O)CC2(C/C1=N/O)OCCO2 -31.5%
Cc1cc(C)nc(NNC2=CC(=O)CC(C)(C)C2)n1 -66.2%
COc1cccc(NC(=O)C(=O)c2cn(CC(=O)N3CCOCC3)c3ccccc23)c1 -27.9%
COc1ccc(-c2nc(CS(=O)CC(=O)NCc3ccccn3)c(C)o2)cc1 (configuration not stated) -66%
N#CC1=C(N)C(C#N)(C#N)[C@H](c2ccsc2)[C@H]2COCC=C12 -30.3%
COc1cc2c(cc1/C=C1/NC(=O)N(c3ccccc3)C1=O)OCO2 -27%
CC(=O)n1c(C=Nc2ccccc2)c(O)c2ccccc21 -52.6%
COc1cc([C@H](Cc2ccccc2)NC(C)=O)oc(=O)c1 -29.7%

Activity score (negative = inhibition of binding), inactive:
CN1CCN(/N=C/c2ccc(-c3ccc([N+](=O)[O-])cc3)o2)CC1 2.18%
C[C@@H](C(=O)Nc1ccc2ccccc2c1)[C@@H]1C[C@@]1(C)[C@@H](NC(=O)c1cccnc1)c1ccccc1 2.99%
COc1ccc(/C=C/C(=O)c2ccc(NS(=O)(=O)c3ccc(C)cc3)cc2)cc1O -0.65%
COc1ccc(NC(=O)CN(C)C(=O)c2n[nH]c3ccccc23)cc1 -3.49%
Cc1cc(=O)oc2cc(NC(=O)C3CC(=O)N(Cc4ccccc4)C3)ccc12 (configuration not stated) -4.23%
Cc1ccc(NC(=O)CSc2sc3c(O)cc(=O)[nH]c3c2C#N)cc1C -1.19%
CN1C(=O)/C(=C\c2ccc(-c3ccccc3)o2)SC1=S -2.67%
CC(C)(C)N(Cc1ccccc1)C(=O)c1ccncc1 0.0862%
COC(=O)N/N=C/c1ccc(-c2ccc(Cl)c(Cl)c2)o1 2.42%
S=c1[nH]nc2c3c4c(sc3ncn12)CCCC4 0.932%
CCOCCCNC(=O)C(NC(=O)CNC(=O)c1ccccc1)c1ccc(OC)cc1 (configuration not stated) -1.36%
O=C(CN1C(=O)c2cccnc2Oc2ccc(Cl)cc21)Nc1ccc(F)cc1 -1.82%
Nc1nnn(CC(=O)N/N=C/c2ccccc2)n1 -0.796%
O=C(c1ccc(F)cc1)n1c(=S)nc2ccccn21 0.662%
O=C(Nc1cccc2c1N(C(=O)c1ccco1)CCC2)c1ccco1 -0.00473%
CCN(Cc1ccccc1)S(=O)(=O)c1cc2c3c(c1)CCN3C(=O)CC2 1.24%
Cc1cccc(NC(=O)c2nc(S(=O)(=O)Cc3ccccc3)ncc2Cl)c1 2.04%
NC(=O)Cc1ccc2sc(-c3ccccc3)nc2c1 -1.64%
O=C(COC(=O)c1cccc(Cl)c1)Nc1ccc2[nH]c(=O)[nH]c2c1 0.565%
Cc1ccc(-n2cc(CN(C)Cc3nccn3C)c(-c3cccc(C)c3)n2)cc1 1.9%
Cc1ccc(O)c(CCc2ccccc2)n1 -3.03%
CC(C)(C)OC(=O)N1CCC(C(=O)NNC(=O)c2ccc(Cl)cc2Cl)CC1 0.105%
Cc1ccc(Cl)cc1-c1ccc(/C=N/n2cnnc2)o1 0.0863%
O=c1[nH]c(CN2CCOCC2)nc2scc(-c3ccccc3)c12 1.42%
CCc1ccc(CNC(=O)C2CCN(c3nnc(C)c4c(C)n(-c5ccc(C)cc5)nc34)CC2)cc1 -2.92%
O=C(NCc1nnc(SCC(=O)N2CCC(Cc3ccccc3)CC2)o1)c1ccco1 -1.62%
Cc1ccc(-c2cc(C(=O)NC3CCN(Cc4ccccc4)CC3)c3ccccc3n2)cc1 -2.28%
O=C(Nc1ccccc1Cc1ccccc1)c1ccc2c(c1)SC1=NS(=O)(=O)CCN12 1.1%
CN(C)C(CNC(=O)c1cccc(S(=O)(=O)Nc2ccc(Br)cc2)c1)c1ccco1 (configuration not stated) -4.39%
Cc1[nH]c2ccccc2c1/C=N\NC(=O)Cn1nnc(-c2ccccc2)n1 0.39%
COc1ccc(/C=C2\SC(=S)N(CCC(=O)Nc3cccc(C(=O)O)c3)C2=O)cc1OC -1.23%
Cc1cc(NC(=O)Nc2ccccc2[N+](=O)[O-])no1 0.456%
Cc1ccc(Cn2c(=N)c(S(=O)(=O)c3ccc(C)cc3)cc3c(=O)n4ccccc4nc32)cc1 6.5%
C=CCOc1ccccc1NC(=O)CN1C(=O)CNC1=O 1.49%
CCC1=C(C(=O)OC)C(c2cc(OC)ccc2OC)C(C#N)=C(N)O1 (configuration not stated) -1.18%
CC1(C)CC(=O)C=C(Nc2ccccc2)C1 1.36%
CN(C)Cc1c(O)ccc2occ(C(O)c3ccccc3)c12 (configuration not stated) 1.82%
COc1ccc(CCn2c(=N)c(C(=O)NCC3CCCO3)cc3c(=O)n4cccc(C)c4nc32)cc1OC (configuration not stated) 1.85%
N#C[C@]1(S(=O)(=O)c2ccccc2)C[C@@H]2ON=C(c3cccc(Br)c3)[C@@H]2C1 1.51%
O=C(Cn1nc(C(=O)O)c2ccccc2c1=O)Nc1ccc(F)cc1 -2.04%
COc1cc(S(=O)(=O)N2CCN=C2c2ccccc2)ccc1Cl 3.19%
Cc1ccoc1C(=O)Nc1cccc(Oc2ccccc2)c1 -2.34%
CC(C)NC(=S)Nc1cccc2cnccc12 0.93%
Cc1cc(C)nc(N/N=C/c2ccc([N+](=O)[O-])o2)n1 -9.59%
CCCCN(CC)CCCNC(=O)c1ccc(CSc2nc3ccncc3[nH]2)cc1 1.01%
NC(=O)c1oc2ccccc2c1NC(=O)Cc1ccccc1 -2.66%
COc1ccc(CNC(=O)C(Cc2ccccc2)n2cccc2)cc1 (configuration not stated) 2.2%
NC(=O)c1nsc(C(=O)N(CCCN2CCOCC2)C(C(=O)NC2CCCCC2)c2ccc(Cl)cc2)c1N (configuration not stated) -0.973%
NS(=O)(=O)c1ccc(N=Nc2c(O)[nH]c3ccc(Br)cc23)cc1 -2.29%
Cc1c(CN2CCCCC2)c(O)n(CCO)c(=O)c1C#N -12.5%
O=C(CCC(=O)NNc1nc2ccccc2c2nc(-c3ccccc3)nn12)NCCCN1CCCC1=O 0.509%
Cc1cc(NC(=O)CSc2nc(=O)cc(N)n2-c2ccc(F)cc2)no1 3.29%
COC(=O)C1=C(C)Nc2ncnn2C1c1ccco1 (configuration not stated) 0.833%
O=C1Nc2ccccc2/C1=C/c1ccnc2ccccc12 -0.239%
COCC(=O)N=Nc1c(O)[nH]c2ccccc12 -1.5%

From PubChem BioAssay AID1832 (Broad Institute, 2009)
